Test results reported in PubChem BioAssay AID1159580 (chemical genetic matrix, 2015).
Several values for one entry are separate records, joined by “and”; a condition that tells them apart may be missing. Identical values can stand only once. Hit rate of the full screen: of about 5,500 compounds, about 2,000 (36%) were called active. Not shown: some 18% with an inconclusive outcome. Cut-off read from the data, not from the text of the source: active = normalized growth mostly below about 0.91 (no sharp cut-off); inconclusive = no clear call, values can overlap the other calls; inactive = mostly above about 0.92. This is one part of the list.

Experiment: chemical genetic growth profiling, strain panel (AID 1159580);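 note: tested at 20 µM; growth read once vehicle control cultures reached saturation at 30 °C; 1 = growth at the plate median or of vehicle wells; lower values mean less growth of the strain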
Details: S. cerevisiae deletion strains, growth OD

Measured: normalized growth

CNCCC=C1c2ccccc2CCc2ccccc21
active: locus YAL026C, strain drs2, active compounds read low 0.854
inactive: locus YAL013W, strain DEP1, active compounds read low 1.01 | locus YAL021C, strain ccr4, active compounds read low 0.919 | locus YAL030W, strain snc1, active compounds read low 0.975 | locus YAL040C, strain CLN3, active compounds read low 1.01 | locus YBL061C, strain skt5, active compounds read low 0.983 | locus YBR009C, strain hhf1, active compounds read low 0.989 | locus YBR021W, strain FUR4, active compounds read low 1.02 | locus YBR023C, strain chs3, active compounds read low 0.956 | locus YBR171W, strain sec66, active compounds read low 0.952 | locus YBR229C, strain ROT2, active compounds read low 1.01 | locus YBR231C, strain swc5, active compounds read low 0.996 | locus YBR279W, strain paf1, active compounds read low 0.971 | locus YCL011C, strain gbp2, active compounds read low 0.965 | locus YCL016C, strain dcc1, active compounds read low 0.946 | locus YCL029C, strain bik1, active compounds read low 1.04 | locus YCL061C, strain MRC1 (second series), active compounds read low 0.998 | locus YCL061C, strain MRC1, active compounds read low 0.981 | locus YCL069W, strain vba3, active compounds read low 0.976 | locus YCR088W, strain abp1, active compounds read low 0.978 | locus YDL005C, strain med2, active compounds read low 0.955 | locus YDL035C, strain GPR1, active compounds read low 1 | locus YDL040C, strain nat1, active compounds read low 0.974 | locus YDL074C, strain BRE1, active compounds read low 1.03 | locus YDL101C, strain DUN1, active compounds read low 1.02 | locus YDL134C, strain PPH21, active compounds read low 1.01 | locus YDL185W, strain tfp1, active compounds read low 1.02 | locus YDL192W, strain arf1, active compounds read low 1.02 | locus YDR001C, strain nth1, active compounds read low 0.986 | locus YDR069C, strain doa4, active compounds read low 0.929 | locus YDR101C, strain arx1, active compounds read low 1.03 | locus YDR137W, strain rgp1, active compounds read low 1.1 | locus YDR150W, strain NUM1, active compounds read low 1.01 and 1 | locus YDR159W, strain sac3, active compounds read low 0.955 | locus YDR162C, strain NBP2, active compounds read low 1 | locus YDR195W, strain ref2 1 | locus YDR297W, strain sur2, active compounds read low 0.99 | locus YDR318W, strain mcm21, active compounds read low 1.03 | locus YDR334W, strain swr1, active compounds read low 0.957 | locus YDR335W, strain msn5, active compounds read low 0.963 | locus YDR363W, strain ESC2, active compounds read low 0.951 | locus YDR388W, active compounds read low 1.02 | locus YDR392W, strain spt3, active compounds read low 0.939 | locus YDR502C, strain sam2, active compounds read low 1.03 | locus YEL003W, strain gim4, active compounds read low 0.972 | locus YEL037C, strain rad23, active compounds read low 0.967 | locus YEL061C, strain CIN8 (second series), active compounds read low 0.972 | locus YEL061C, strain CIN8, active compounds read low 1.01 | locus YER002W, strain NOP16, active compounds read low 1.03 | locus YER015W, strain faa2, active compounds read low 0.978 | locus YER016W, strain bim1, active compounds read low 0.97 | locus YER110C, active compounds read low 1.01 | locus YER111C, strain swi4, active compounds read low 0.953 | locus YER155C, strain BEM2 (second series), active compounds read low 0.917 | locus YER155C, strain BEM2, active compounds read low 1 | locus YER167W, strain BCK2, active compounds read low 1 | locus YFR010W, strain ubp6, active compounds read low 0.958 | locus YGL078C, strain dbp3, active compounds read low 1.01 | locus YGL086W, strain mad1, active compounds read low 1.01 | locus YGL167C, strain pmr1, active compounds read low 0.971 | locus YGL173C, strain kem1, active compounds read low 0.968 | locus YGL227W, strain vid30, active compounds read low 0.966 | locus YGL240W, strain doc1, active compounds read low 1.01 | locus YGL248W, strain PDE1, active compounds read low 1.01 | locus YGL253W, strain hxk2, active compounds read low 0.981 | locus YGR078C, strain PAC10, active compounds read low 1.03 and 0.991 | locus YGR135W, strain pre9, active compounds read low 1.02 | locus YGR229C, strain SMI1, active compounds read low 1.03 and 0.97 | locus YGR252W, strain gcn5, active compounds read low 1.14 | locus YHR013C, strain ard1, active compounds read low 0.885 | locus YHR027C, strain rpn1, active compounds read low 0.978 | locus YHR030C, strain SLT2, active compounds read low 1.01 and 0.966 | locus YHR079C, strain IRE1 (second series), active compounds read low 1.03 | locus YHR079C, strain IRE1, active compounds read low 0.974 | locus YHR094C, strain hxt1, active compounds read low 1.01 | locus YHR129C, strain ARP1, active compounds read low 1.01 | locus YHR142W, strain chs7, active compounds read low 0.961 | locus YHR200W, strain rpn10, active compounds read low 1.02 | locus YIL066C, strain RNR3, active compounds read low 1.02 | locus YIL073C, strain SPO22, active compounds read low 1.09 | locus YIL125W, strain kgd1, active compounds read low 1.01 | locus YIR030C, strain dcg1, active compounds read low 1.02 | locus YJL092W, strain hpr5, active compounds read low 0.991 | locus YJL095W, strain BCK1 (second series), active compounds read low 0.965 | locus YJL095W, strain BCK1, active compounds read low 1.01 and 0.961 | locus YJL115W, strain asf1, active compounds read low 0.961 | locus YJL129C, strain trk1, active compounds read low 0.978 | locus YJL134W, strain LCB3, active compounds read low 1.01 | locus YJL154C, strain vps35, active compounds read low 0.973 | locus YJL164C, strain tpk1, active compounds read low 0.978 | locus YJL166W, strain qcr8, active compounds read low 0.989 | locus YJL168C, strain set2, active compounds read low 1.01 | locus YJL187C, strain SWE1 (second series), active compounds read low 1.02 | locus YJR043C, strain POL32, active compounds read low 1.02 | locus YJR066W, strain TOR1, active compounds read low 0.923
